Assay results published in the supplement of paper PMC10681739.

target: T1, ETS1 (UniProt P14921); test: TF binding intensity (PBM fluorescence), negative control probe (arbitrary fluorescence units); higher = stronger binding
T1 sequence: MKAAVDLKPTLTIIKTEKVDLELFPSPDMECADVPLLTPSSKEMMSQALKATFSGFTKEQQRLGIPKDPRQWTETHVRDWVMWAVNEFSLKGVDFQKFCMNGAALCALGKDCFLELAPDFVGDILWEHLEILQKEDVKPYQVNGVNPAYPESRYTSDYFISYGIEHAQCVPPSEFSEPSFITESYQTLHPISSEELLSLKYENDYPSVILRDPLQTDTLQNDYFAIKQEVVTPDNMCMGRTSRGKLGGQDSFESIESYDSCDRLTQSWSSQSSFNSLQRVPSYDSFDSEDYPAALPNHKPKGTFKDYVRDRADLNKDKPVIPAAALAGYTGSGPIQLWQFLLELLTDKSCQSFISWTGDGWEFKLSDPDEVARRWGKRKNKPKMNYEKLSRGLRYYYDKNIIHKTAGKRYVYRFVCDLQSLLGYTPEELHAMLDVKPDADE
Method: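 gcPBM negative-control 36-bp genomic probes lacking TF binding sites. Each was incubated with recombinant human ETS1 or RUNX1 alone and detected by antibody fluorescence. Values are medians over replicate spots (4 spots for the ETS1-RUNX1 arrays, 3 for the ETS1-ETS1 array). The probes sit in constant array flanks that are not printed.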

| Sequence | TF binding intensity |
| --- | --- |
| CCTCGGGGGCCAATGTGTGCCTGTGGTGTGCGATTC (protein concentration 10 nM) | 121 |
| GGGTGGTGGGGCTTTCTTAGCAGCAAAATGTTCGCG (protein concentration 10 nM) | 223 |
| ATGGATAAGAATGTCTGTGGGTAGCTGTCTCCTCTT (protein concentration 1 nM) | 444 |
| AGCCCGGGTGACTTGAGAGTAATTAATGTGCAAAGA (protein concentration 10 nM) | 106 |
| CTACACATTTTAAAGAAAGAGACCACAGTTCTTTAT (protein concentration 10 nM) | 122 |
| TGAATGAGTCTTTTTTTGGCCATCTCTTTATGATTA (protein concentration 10 nM) | 132 |
| GAAATGGAGCAGAAAACCTGGAACCCAGCTGGGAAG (protein concentration 10 nM) | 117 |
| GATGCTCTGATACGCGCTGAAAAGAAGTCAGGCTTC (protein concentration 10 nM) | 134 |
| AGACTGCATACTTATAAAGTGGAGTATGCAGATAAT (protein concentration 10 nM) | 119 |
| CTTATTATTAATGGTCATTAGCCACAGTCACCACCA (protein concentration 10 nM) | 137 |
| GATATGAGATCAGAATGAGGCTGCATGAGAACAAGT (protein concentration 10 nM) | 112 |
| TAGTCCTGGAAAGGTCATGTCAACCCTCCTGCATAT (protein concentration 10 nM) | 115 |
| CCTGTTCTGTGTTTGGAGCCAGCAGAGCAGGGAGGA (protein concentration 10 nM) | 153 |
| GAGATGCAGCAGCGTCTCCCAGTCCTCACCGCGGCC (protein concentration 10 nM) | 112 |
| ACTGCTTTTTCACACAGCATCTTAATTGGCCTGTTT (protein concentration 10 nM) | 118 |
| GGTAATAGTTACTGCTGTGGTCTGAATGTTTGTGTC (protein concentration 1 nM) | 555 |
| TCTTTATCTGTCAGTACCACACTGTCTATTCTCCCA (protein concentration 1 nM) | 502 |
| CCTATTAAATTCAGATTTGCAGTTTGTTTTTTATCA (protein concentration 10 nM) | 117 |
| CCTTGCCAATGTTTGTGTGGAGAGCACACGGGTGCT (protein concentration 10 nM) | 116 |
| GTTCATCATCTCTCGTCAAGATGATTAACGACATGG (protein concentration 10 nM) | 141 |

| Sequence | TF binding intensity |
| --- | --- |
| TGGACTATATCAAGTGTGAACGATCATACTTGTTAT (protein concentration 10 nM) | 124 |
| CATTAGATTCTCATAAGGAGCATAACCTAGATCCCT (protein concentration 10 nM) | 104 |
| AATAAAGGTGAGGCAGTCCAGAGTATTTCAAAACGG (protein concentration 10 nM) | 116 |
| TCGAGTGGTGAGAAGGAGAAGGAGCGGCTGGGAGGC (protein concentration 10 nM) | 137 |
| AAACAAAGTAAGCTTTTAAGGACTCTGGTCAGAAAC (protein concentration 10 nM) | 101 |
| GAAGAGCAGGCCTGGCGTCTGCCCGTGCCAGTGTTT (protein concentration 10 nM) | 102 |
| GAGGGTCCCGGCTCTGCCGCAGGCGGGCGGGGCAGA (protein concentration 1 nM) | 339 |
| ACTGGCTAAGGTCTCTCCTGACCTGATTCCATTCTT (protein concentration 10 nM) | 97.3 |
| TCAGCAGCTCGTGCTGCTTGAAGTGCTGGGGGCGAG (protein concentration 10 nM) | 153 |
| CTAAATGGCATCTGATGTGGTATCTCTCCTCAGTTC (protein concentration 1 nM) | 455 |
| TCTGAATGCTAAGCTCATCGAAGACGCCCAGCACTT (protein concentration 10 nM) | 123 |
| TCACTCTCTGGACAGGGCCCTCTGAGCAAGCAACCA (protein concentration 10 nM) | 109 |
| AGAGCCACAGTGTGGCTTGGCTGGTAAATTATTTGT (protein concentration 10 nM) | 109 |
| GCTGGGGTTTGCTGCCTGGAGGCAGCCTGTCCAGGA (protein concentration 10 nM) | 109 |
| GCAACACTCACTCAAACCACAGTAATCAAAAGGCAC (protein concentration 1 nM) | 496 |
| ACATCTCATGGTTTTAAAGTAAATGAATTAAAAGTC (protein concentration 10 nM) | 116 |
| CCCCAGTAGAAGCCACCCAGCCTTTTGTTTGTTTTC (protein concentration 10 nM) | 133 |
| TATAAGGGGCTTTTCCCCTTTGGCTCAGCACTTCTC (protein concentration 10 nM) | 116 |
| GAGCATCACAAGGTCAGAGGAGGGGGCGGCCAGGGT (protein concentration 10 nM) | 240 |
| AATATCTACAGGGCTCACTCTCCCATGCTCTTCAGG (protein concentration 10 nM) | 108 |
